Compounds without any hit were thinned out: in the full panel of roughly 83,000, 20% have a hit.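 Growth was measured after 48 h exposure to one concentration of compound in 96-well plates. Values under 10 count as active.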 Values without a mark were called inactive. Active and inactive are the calls of the source.

The test system of this experiment is SK-OV-3 ovarian. The experiment is described as follows: NCI-60 one-dose screen, 48 h (100 = growth as untreated, 0 = no growth, -100 = all killed). Conditions: 10 µM unless noted.
In the case of `COc1cccc(-c2nn(-c3ccccc3)cc2-c2ccnc(NCCCN)c2)c1`, the growth is 70.9%.
Under `Cn1cnc2c1c(=O)n(CCC(=O)Nc1ccc(F)cc1)c(=O)n2C` stands 91.2%; under `C=C(C)[C@@H]1CC[C@]2(C=O)CC[C@]3(C)[C@H](CC[C@@H]4[C@@]5(C)C/C(=C/c6cccnc6)C(=O)C(C)(C)[C@@H]5CC[C@]43C)[C@@H]12`, 117%.
With `CN(C)c1cccc2[nH]c(-c3[nH]ncc3Nc3ccnc(N)n3)nc12` the figure was 0.381% (active); with `O=Cc1nc2ccccc2[nH]1`, 94.2%.
With `COc1cc2nc(Cl)nc(Nc3cccc(C(=O)/C=C/c4ccc(Br)cc4)c3)c2cc1OC`, the growth was 96.7%.
With `CC[C@H](CC[C@@H](C)[C@H]1CC[C@H]2[C@@H]3/C(=C/c4cccnc4)C(=O)C4=CC(=O)CC[C@]4(C)[C@H]3CC[C@]12C)C(C)C` the figure was 112%; with `C=C(C)[C@@H]1CC[C@]2(c3nnc(-c4ccncc4)o3)CC[C@]3(C)[C@H](CC[C@@H]4[C@@]5(C)CCC(=O)NC(C)(C)[C@@H]5CC[C@]43C)[C@@H]12`, 100%; with `COc1cc(NC(C)CN(CC(C)C)C(C)C)c2ncccc2c1` (stereo not drawn), 101%.
With `Nc1c2c(nc3ccc(Cl)cc13)CC(c1ccccc1)CC2=O` (stereo not drawn) the figure was 76.9%; with `COC(=O)[C@]12CC[C@@H](C)[C@H](C)[C@@H]1C1=CC[C@@H]3[C@@]4(C)C[C@@H](O)[C@H](O)[C@@](C)(CO)C4=CC[C@@]3(C)[C@]1(C)CC2`, -5.82% (active).
Take `CCC1C(=O)COC1=O` (stereo not drawn): the growth was 71.4%.
As to `C=C(C)[C@@H]1CC[C@]2(C)[C@H](CC=C3[C@@H]4CC(C)(C)CC[C@]4(C(=O)OC)CC[C@]32C)[C@@]1(C)CC/C(N)=N/O`, the growth was 68%.
For `O=C(/C=C/c1cccc2ccccc12)Nc1ncc(Cc2ccccc2)s1`, the growth is 20.9%.
In the case of `N#Cc1c(-c2ccc(O)cc2)c2c(N)nn(-c3ccccc3)c2[nH]c1=O`, the growth is 102%.
For `COc1ccc(-c2c(-c3nc4ccc(N5CCOCC5)cc4[nH]3)[nH]c(C)c2C(C)=O)cc1`, the growth is 27.7%.
For `c1ccc(-c2nc(Nc3ccc(-c4nc5ccccc5[nH]4)cc3)nc(N3CCOCC3)n2)cc1`, the growth was -30.3% (active).
For the compound `Cc1cc2nc3c4cc(Cl)ccc4n(CCN(C)C)c3nc2cc1C`, the growth was 31.1%.
As to `Cc1cc(N2CCOCC2)nc(N(CCCNc2ccnc3cc(Cl)ccc23)Cc2ccco2)n1`, the growth is 50.1%.
On to `Cc1cc(N(CCNc2ccnc3cc(Cl)ccc23)Cc2ccco2)nc(Cl)n1`, for which the growth is -36.3% (active).
Under `COc1ccc(/C=C/C(=O)NCCO)cc1` stands 94.2%; under `O=C1NC(c2ccc(Cl)c(Cl)c2)=C/C1=C\c1ccccc1`, 100%; under `N#C/C(=C\c1ccc(-c2ccccc2)o1)c1nc(-c2ccco2)cs1`, 97.2%.
Under `C=C1C(=O)O[C@H]2[C@H]1CC/C(COC(=O)NCc1c[nH]c3ccccc13)=C\CC[C@@]1(C)O[C@@H]21` stands 86.5%.
Under `Cn1cc(-c2csc(-c3cn(CCN)c4ccccc34)n2)c2cccnc21` stands 63.8%.
`C=C(C)[C@@H]1CC[C@]2(C)[C@H](CC[C@@H]3[C@H]4[C@H]5OC[C@@]4(CCC5(C)C)CC[C@]32C)[C@@]1(C)CCCN`: the growth is 104%.
With `CC[C@]12C=CCN3CC[C@@]4(c5cc([C@H]6CCC(=O)N6)c(OC)cc5N(C)[C@H]4[C@@](O)(C(=O)OC)[C@@H]1OC(C)=O)[C@@H]32` the figure was 91.1% [2.5 µM]; with `COc1cc2c(cc1-c1c(C)noc1C)ncc1nc(C3CCCCC3)n([C@@H](C)COC(F)F)c12`, 4.85% (active).
Under `COc1ccc(/C=C(\C#N)c2cc3ccccc3n2S(C)(=O)=O)cc1` stands 112%.
Under `CCc1cccc(CC)c1NC(=O)c1sc2nc3c(cc2c1N)CCCC3` stands 81.9%; under `O=C1CCC/C=C\C[C@H]2C=C(Cl)C(=O)/C2=C/C[C@H](CCCCC(F)(F)F)OC(=O)CCC/C=C\C[C@H]2C=C(Cl)C(=O)/C2=C/C[C@H](CCCCC(F)(F)F)O1`, -2.87% [7.5 µM] (active).
With `COc1cc(-c2cc3ncccc3c3nc(N)c4cccnc4c23)cc(OC)c1OC`, the growth was 20.5%.
Under `COC(=O)[C@]12CC[C@@H](C)[C@H](C)[C@@H]1C1=CC[C@@H]3[C@@]4(C)C[C@@H](OC(C)=O)[C@H](O)[C@@](C)(CO)[C@@H]4[C@H](O)C[C@@]3(C)[C@]1(C)CC2` stands -95.4% (active).
Under `Cc1ccc(N(CC(=O)Nc2ccc(S(=O)(=O)NC3CCN(C)CC3)cc2)S(=O)(=O)c2ccc(Cl)cc2)cc1` stands 105%; under `N#CC1=C(N)Oc2ccc3ccccc3c2C1c1ccccc1` (stereo not drawn), 47.2%.
Under `COc1ccc(C(=O)/C=C/c2cc(-c3cc(OC)c(OC)c(OC)c3)n[nH]2)cc1OC` stands 51.6%; under `Cn1c(/C(C#N)=C/c2ccc3ccccc3c2)cc2ccccc21`, 58.8%; under `CCN(CC)c1ccc(/C=C/c2cc(C)c3ccccc3n2)cc1`, 57.7%.

Values taken from PubChem BioAssay (NCI).
